Source: PubChem BioAssay (NCATS)
Inconclusive results are not listed. Entries that show only a call come without a potency. Activity calls are given as the source filed them. The call rests on the fitted dose curve; in most records, active means well fitted curve in the direction sought with a large enough effect; inconclusive means small, poorly fitted or top-dose-only effect, or another doubt; inactive means no such curve, though single readings can be large; an effect the other way counts as inactive or inconclusive.

How the values were obtained:
[1] = NS1 protein of Zika virus - qHTS assay to identify small molecule inhibitors in human HEK 293 cells (AID 1347053); further: nearly all actives have a fitted effect of over 55% in size
Method in brief: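 HEK 293 cells pretreated with compound for 1 h, then infected with ZIKV MR766 (MOI 0.5) for 24 h at 37 C. NS1 detected by TR-FRET with two anti-NS1 antibodies; normalized to uninfected (0%) and infected (100%) wells.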

[2] = qHTS of pediatric cancer cell lines to identify multiple opportunities for drug repurposing: Primary screen for DAOY cells (AID 1347090); further: nearly all actives have a fitted effect of over 55% in size
Method in brief: (§1)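 Viability measured as metabolically active cells via CellTiter-Glo luminescence following 48 hours of compound exposure, 11-point dilutions in confirmatory testing. 500-1,000 cells/well plated 5 hours before dosing; controls were DMSO and 2.3 µM bortezomib.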

[3] = qHTS of pediatric cancer cell lines to identify multiple opportunities for drug repurposing: Primary screen for SJ-GBM2 cells (AID 1347091)
Method in brief: as §1

[4] = qHTS of pediatric cancer cell lines to identify multiple opportunities for drug repurposing: Primary screen for SK-N-MC cells (AID 1347093)
Method in brief: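 Metabolically active cells were quantified by ATP-dependent luminescence (CellTiter-Glo, 15 min at room temperature) following 48 h treatment. Cells had been plated at 500-1,000 per well and settled for 5 h beforehand.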

[5] = qHTS of pediatric cancer cell lines to identify multiple opportunities for drug repurposing: Primary screen for BT-37 cells (AID 1347094)
Method in brief: (§2)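 Primary screen of approved and investigational compounds on cells in growth media at 37 degrees C, 5% CO2. MIPE set at 11-point and NPC set at 8-point dilutions; viability scored by ATP-based luminescence at 48 hours.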

[6] = qHTS of pediatric cancer cell lines to identify multiple opportunities for drug repurposing: Primary screen for NB-EBc1 cells (AID 1347095)
Method in brief: as §2

[7] = qHTS of pediatric cancer cell lines to identify multiple opportunities for drug repurposing: Primary screen for U-2 OS cells (AID 1347096); further: nearly all actives have a fitted effect of over 50% in size
Method in brief: (§3)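 Viability after 48 h compound treatment at 37C, 500-1,000 cells/well, read as ATP luminescence with CellTiter-Glo. Primary screens used 11-point (MIPE, 0.78 nM-46 µM) or 8-point (NPC, 0.59 nM-46 µM) final concentrations; follow-up screens used 11-point dilutions.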

[8] = qHTS of pediatric cancer cell lines to identify multiple opportunities for drug repurposing: Primary screen for SK-N-SH cells (AID 1347098); further: nearly all actives have a fitted effect of over 65% in size
Method in brief: (§4)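 Cells (500-1,000/well) rested 5 h, then received compounds for 48 h; metabolically active cells were measured by CellTiter-Glo luminescence. Final concentrations spanned up to 46 µM (MIPE, 11-point) or 0.59 nM-46 µM (NPC, 8-point) in primary screens, 11-point in follow-ups.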

[9] = qHTS of pediatric cancer cell lines to identify multiple opportunities for drug repurposing: Primary screen for NB1643 cells (AID 1347099); further: nearly all actives have a fitted effect of over 50% in size
Method in brief: as §2

[10] = qHTS of pediatric cancer cell lines to identify multiple opportunities for drug repurposing: Primary screen for LAN-5 cells (AID 1347100)
Method in brief: as §3

[11] = qHTS of pediatric cancer cell lines to identify multiple opportunities for drug repurposing: Primary screen for Rh18 cells (AID 1347102); further: nearly all actives have a fitted effect of over 65% in size
Method in brief: as §3

[12] = qHTS of pediatric cancer cell lines to identify multiple opportunities for drug repurposing: Primary screen for TC32 cells (AID 1347089); further: nearly all actives have a fitted effect of over 60% in size
Method in brief: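 Luminescent ATP read-out (CellTiter-Glo) of metabolically active TC32 cells after 48 h exposure. Concentration-response curves came from 11-point (MIPE, 0.78 nM–46 µM) or 8-point (NPC, 0.59 nM–46 µM) primary titrations; follow-up used 11 points.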

[13] = qHTS of pediatric cancer cell lines to identify multiple opportunities for drug repurposing: Primary screen for A673 cells (AID 1347092); further: nearly all actives have a fitted effect of over 45% in size
Method in brief: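 Cell viability of A673 measured by CellTiter-Glo ATP luminescence after 48 hours compound exposure. Dilution series spanned 0.78 nM to 46 µM (MIPE, 11-point) or 0.59 nM to 46 µM (NPC, 8-point); bortezomib 2.3 uM positive control.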

[14] = qHTS of pediatric cancer cell lines to identify multiple opportunities for drug repurposing: Primary screen for Saos-2 cells (AID 1347097); further: nearly all actives have a fitted effect of over 40% in size
Method in brief: as §2

[15] = qHTS of pediatric cancer cell lines to identify multiple opportunities for drug repurposing: Primary screen for BT-12 cells (AID 1347101); further: nearly all actives have a fitted effect of over 25% in size
Method in brief: as §4
Potency means the concentration at half of the fitted maximal effect.

Row | Structure (SMILES) | Potency [1] | Potency [2] | Potency [3] | Potency [4] | Potency [5] | Potency [6] | Potency [7] | Potency [8] | Potency [9] | Potency [10] | Potency [11] | Potency [12] | Potency [13] | Potency [14] | Potency [15]
1 | O=C(N[C@@H](c1ccccc1)[C@@H]1CCCCN1)c1cccc(C(F)(F)F)c1Cl | inactive | inactive | inactive | 20.9 µM (active) | 19.3 µM (active) | 7.43 µM (active) | inactive | 21.5 µM (active) | inactive | 18.7 µM (active) | inactive | – | – | – | –
2 | CNC1CCC(N(Cc2cccc(-c3ccncc3)c2)C(=O)c2sc3c(F)ccc(F)c3c2Cl)CC1 (stereo unspecified) | 10.5 µM (active) | – | – | 1.18 µM (active) | – | – | – | 19.2 µM (active) | 18.7 µM (active) | – | – | inactive | 23.5 µM (active) | – | –
3 | CN(C)Cc1cccc(N=C(c2ccccc2)c2c(O)[nH]c3cc(C(=O)N(C)C)ccc23)c1 | inactive | – | 18.7 µM (active) | 14.8 µM (active) | – | 18.7 µM (active) | inactive | 21.5 µM (active) | – | – | – | inactive | – | 11.8 µM (active) | 6.85 µM (active)
4 | CCn1c(C(=O)N(C2CC2)C2CC2)cc2c3c(ncn3C)c(Nc3cc(C)n(C)n3)nc21 | inactive | – | – | – | inactive | inactive | inactive | – | – | – | – | inactive | – | – | –
5 | c1cc(-c2sc(-c3ccncc3)c(-c3ccncc3)c2-c2ccncc2)ccn1 | inactive | – | inactive | 20.9 µM (active) | inactive | inactive | inactive | – | – | inactive | inactive | inactive | – | – | –
6 | Cc1cnc(C(=O)O)c[n+]1[O-] | inactive | inactive | inactive | inactive | – | inactive | inactive | – | inactive | inactive | inactive | – | inactive | inactive | inactive
7 | C[C@H]1[C@H](NC(=O)C(=NOC(C)(C)C(=O)O)c2csc(N)n2)C(=O)N1S(=O)(=O)O | inactive | inactive | inactive | inactive | – | inactive | inactive | inactive | inactive | inactive | inactive | – | inactive | inactive | inactive
8 | CC=CC[C@@H](C)C(=O)[C@H]1C(=O)N[C@@H](C(C)C)C(=O)N(C)CC(=O)N(C)[C@@H](CC(C)C)C(=O)N[C@@H](C(C)C)C(=O)N(C)[C@@H](CC(C)C)C(=O)N[C@@H](C)C(=O)N[C@H](C)C(=O)N(C)[C@@H](CC(C)C)C(=O)N(C)[C@@H](CC(C)C)C(=O)N(C)[C@@H](C(C)C)C(=O)N1C | inactive | – | 18.7 µM (active) | – | – | inactive | inactive | 30.4 µM (active) | – | – | inactive | inactive | – | 18.7 µM (active) | –
9 | Cc1c[nH]c(C=C2C(=O)Nc3ccccc32)c1CCC(=O)O | inactive | – | 18.7 µM (active) | inactive | inactive | – | inactive | 24.1 µM (active) | – | 18.7 µM (active) | – | inactive | – | – | –
10 | C[N+]1(C)[C@@H]2CC(OC(=O)[C@H](CO)c3ccccc3)C[C@H]1[C@H]1O[C@@H]12 (stereo partly specified) | inactive | inactive | inactive | inactive | inactive | inactive | inactive | inactive | – | inactive | inactive | – | inactive | inactive | inactive
11 | O=C1NC(=O)C(=Cc2ccc3nccnc3c2)S1 | inactive | – | 8.12 µM (active) | 2.29 µM (active) | – | 4.57 µM (active) | inactive | inactive | 7.24 µM (active) | – | – | inactive | – | 8.12 µM (active) | –
12 | CC1(C)S[C@H]2[C@H](NC(=O)[C@@H](N)c3ccc(O)cc3)C(=O)N2[C@@H]1C(=O)O | inactive | 9.35 µM (active) | 16.6 µM (active) | 0.743 µM (active) | 6.85 µM (active) | – | – | 24.1 µM (active) | 1.18 µM (active) | 3.72 µM (active) | 2.96 µM (active) | – | 0.935 µM (active) | – | –
13 | Cc1[nH]c(C=C2C(=O)Nc3ccc(S(=O)(=O)Cc4c(Cl)cccc4Cl)cc32)c(C)c1C(=O)N1CCC[C@H]1CN1CCCC1 | inactive | – | 0.0332 µM (active) | 18.7 µM (active) | 27.3 µM (active) | inactive | – | – | – | 14.8 µM (active) | 14.8 µM (active) | – | 23.5 µM (active) | – | –
14 | CC(C)[C@H](CO)Nc1nc(Nc2ccc(C(=O)O)c(Cl)c2)c2ncn(C(C)C)c2n1 | inactive | – | – | – | – | 23.5 µM (active) | inactive | – | – | – | inactive | – | – | 18.7 µM (active) | –
15 | COc1ccc(-c2nc(N3CCOCC3)c3sc(CN(C)c4ncc(C(=O)NO)cn4)cc3n2)cn1 | – | 0.0118 µM (active) | 0.0066 µM (active) | 0.001 µM (active) | 0.0069 µM (active) | 0.001 µM (active) | 0.0118 µM (active) | 0.0341 µM (active) | 0.001 µM (active) | 0.001 µM (active) | 0.001 µM (active) | 0.0415 µM (active) | 0.0935 µM (active) | – | –
16 | O=C(O)c1c(Cl)c(Cl)c(Cl)c(Cl)c1-c1c2cc(I)c(=O)c(I)c-2oc2c(I)c(O)c(I)cc12 | inactive | – | – | – | – | – | – | 24.1 µM (active) | – | – | – | – | – | – | –
17 | CC(C)(C)NC(=O)Nc1cccc(Nc2ncc(F)c(NC(C)(C)CO)n2)c1 | inactive | – | – | 3.32 µM (active) | – | – | inactive | – | – | – | inactive | – | 18.7 µM (active) | inactive | –
